TEAD-YAP inh: TEAD-YAP interaction inhibition, primary screen, TEAD-YAP interaction inhibitor project, luminescence, HEK-TIYL cells; TEAD-Gal4/YAP UAS-luciferase luminescence; inhibition, % at 9.12 µM; hit rate 1.4% among 640,000; AID 1259422, 2018; in the data active = inhibition above about 32%
FBW7 activator: FBW7 E3 ligase activators, primary screen, biochemical, AlphaScreen, human; normalized activity (activation), % at 26.1 µM; hit rate 0.13% among 650,000; AlphaScreen FBW7–phospho-cyclin E peptide binding, activator screen; in the data active = normalized activity above about 1.9%;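 also: purified mutant Fbw7 with reduced substrate affinity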
GPR151 ag: activators of human GPR151, primary screen, cell-based, PathHunter beta-arrestin, luminescence | PathHunter beta-arrestin GPR151 cells | activation, % at 11.2 µM | hit rate 1% among 650,000 | AID 1508602, 2020; in the data active = activation above about 4.9%
MITF inh: MITF inhibitors, primary screen, biochemical, AlphaScreen, human; AlphaScreen MITF homodimerization, bead proximity signal; inhibition, % at 2.6 µM; hit rate 0.91% among 650,000; AID 1259374, 2018; in the data active = inhibition above about 50%
Target sequence (O75030 whole entry, looked up): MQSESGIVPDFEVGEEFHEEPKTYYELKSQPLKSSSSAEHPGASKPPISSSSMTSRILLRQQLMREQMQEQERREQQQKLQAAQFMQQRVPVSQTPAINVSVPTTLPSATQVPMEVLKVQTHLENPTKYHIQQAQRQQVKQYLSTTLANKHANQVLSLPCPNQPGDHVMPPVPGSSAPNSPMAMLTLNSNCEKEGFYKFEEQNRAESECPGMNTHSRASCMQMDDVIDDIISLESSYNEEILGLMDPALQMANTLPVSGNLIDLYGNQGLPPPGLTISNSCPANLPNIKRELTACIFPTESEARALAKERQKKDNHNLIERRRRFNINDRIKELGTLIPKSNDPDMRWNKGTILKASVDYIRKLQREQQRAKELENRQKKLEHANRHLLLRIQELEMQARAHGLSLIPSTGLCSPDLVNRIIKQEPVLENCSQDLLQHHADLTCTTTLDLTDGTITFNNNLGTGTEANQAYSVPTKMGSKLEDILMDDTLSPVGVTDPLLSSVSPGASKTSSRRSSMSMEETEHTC
Numbers stand for hits; – = inactive. Rows were chosen to be rich in hits. Some 3.5% of all compounds tested hit in one or more screens of this group.

SMILES	TEAD-YAP inh	FBW7 activator	GPR151 ag	MITF inh
Cc1ccc2cc3c(N)c(C(=O)Nc4ccc5c(c4)OCCO5)sc3nc2c1	71	–	–	–
Cc1csnc1NC(=O)c1c(N)nc2c(c1C(F)(F)F)OC1=C(CCCC1)O2	79	–	–	–
CC(=O)c1ccc(-c2ccc(/C=C3/SC(=S)NC3=O)o2)cc1	–	–	–	74
COc1ccc(-c2cc(C(=O)NCC(C)C)no2)cc1OC	–	–	–	–
CCN1CCN(C(c2nnnn2Cc2ccccc2)C(C)C)CC1 (stereo not given)	–	–	–	–
Cc1cccc(NC(c2ccncc2)c2ccc3cccnc3c2O)n1 (stereo not given)	68	–	–	113
COc1ccc(C(=O)N/N=C/c2ccc(O)c(OC)c2)cc1	–	–	–	–
O=C(NCCCc1ccncc1)C1CC12CCN(Cc1cccs1)CC2 (stereo not given)	–	–	–	–
COc1ccc(CCNC(=O)Cn2nc(C)n3cccc3c2=O)cc1OC	–	–	–	–
CCOC(=O)c1c(C)[nH]c(C(=O)N/N=C\c2ccccc2)c1C	–	–	–	–
c1ccc2c(c1)ccc1nnc(-c3c[nH]c4ccccc34)n12	–	–	–	–
COc1ccc(OCC(=O)Nc2ccc(-c3nc4ccc(C)cc4s3)cc2)cc1	39	–	–	–
COc1ccccc1NC(=O)N1CCC(Oc2ccc(-c3ccc(N(C)C)nc3)cc2)CC1	35	–	–	–
CC1CN(Cc2ccccc2[N+](=O)[O-])CC(C)O1 (stereo not given)	–	–	–	–
C=CCn1c(-c2ccc(Cl)cc2)cnc1SCC(=O)Nc1sccc1C(N)=O	34	–	–	–
COCCCN1C(=O)c2[nH]nc(-c3ccccc3O)c2C1c1ccc(Cl)cc1 (stereo not given)	–	–	–	–
CC(C)Oc1ccc(-c2cc(C(=O)N/N=C/c3ccccc3O)[nH]n2)cc1	65.5	–	–	–
Cc1cc(C)nc(SCc2ccccc2Cl)n1	–	2.2	–	–
O=C(N/N=C/c1c(O)ccc2ccccc12)c1ccc[n+](CCO)c1	–	–	–	89.5
CCCOc1ccc(S(=O)(=O)Nc2ccc3c(c2)N(C(=O)CC)CCC3)cc1	58.0	–	–	–
Cc1ccc(Cl)cc1NCc1c(CO)cnc(C)c1O	–	–	–	–
Cc1ccc(S(=O)(=O)NCc2ccccc2)cc1C	–	–	–	–
CCCc1ccc(OCC(=O)c2ccc(O)cc2O)cc1	85	–	–	–
N#C/C(=C/c1ccc(O)cc1)c1ccc(C#N)cc1	44.8	–	–	–
CCn1cnc2sc(C(=O)Nc3nc4ccc(Br)cc4s3)c(C)c2c1=O	39.7	–	–	–
SMILES	TEAD-YAP inh	FBW7 activator	GPR151 ag	MITF inh
CC1=CC(C)(C)N(S(=O)(=O)c2ccc(C)cc2)c2c(C)cc(C)cc21	36	–	–	–
COc1ccc(S(=O)(=O)N2c3ccc(F)cc3CCC2C)cc1 (stereo not given)	56	–	–	–
O=C(Nc1cccc(O)c1)c1cc(-c2ccc(O)cc2)on1	65	–	–	–
COc1ccc([N+](=O)[O-])cc1NC(=O)COc1ccc(Br)cc1C	84	–	–	–
COC(CNc1cc(-c2ccccc2)nc(-c2ccccn2)n1)OC	48	–	–	–
CC(Oc1ccc(Br)cc1)C(=O)O/N=C(\N)c1ccc([N+](=O)[O-])cc1 (stereo not given)	–	–	–	–
CCC1CCCCN1CCCNC(=O)Cn1ncc2c3ccccc3n(C)c2c1=O (stereo not given)	–	–	–	–
c1cc2c(cc1CNCC1CCCO1)OCO2 (stereo not given)	–	–	–	–
Cc1ccc(NSc2ccccc2[N+](=O)[O-])cc1	56.3	–	–	–
COc1ccc(C2=CC(c3cc(OC)ccc3OC)n3ncnc3N2)cc1 (stereo not given)	50	–	–	–
COc1ccc(NC(=O)CN2C(=O)C(C)Oc3ccc(C)cc32)cc1 (stereo not given)	–	–	–	–
NC(=O)CSc1nnc(-c2ccc3c(c2)OCO3)o1	45	–	–	–
O=C(CC1C(=O)N(c2ccc(Cl)cc2)C(=S)N1Cc1ccccc1)Nc1ccc(Cl)cc1 (stereo not given)	–	–	–	–
COc1ccc(CCN2CNc3c(c(=O)n(C)c(=O)n3C)C2)c(OC)c1OC	–	–	–	–
COc1ccc(-n2cc(-c3ccccc3)c3c(Nc4ccc(OC)c(Cl)c4)ncnc32)cc1	–	–	–	–
COc1cc(CN2CCN(c3ccccc3)CC2)cc(OC)c1OC	–	–	–	–
CSc1ccccc1C(=O)Nc1cccc2ccc(-n3cccc3)nc12	–	–	–	–
COc1ccc(Cc2cnc(NC(=O)COc3ccccc3OC)s2)cc1	48	–	–	–
Fc1ccccc1-c1cnn2ccc(NCc3cccnc3)nc12	42	–	–	–
O=C(N/N=C/c1ccc(O)cc1O)c1cccs1	–	–	–	82.5
COc1cccc2cc(C(=O)NCc3cccc(Cl)c3)c(=Nc3ccc(C(=O)O)cc3)oc12	35	–	–	–
COc1cc(C2CC(c3c(O)ccc4ccccc34)=NN2)ccc1O (stereo not given)	61	–	–	–
CCOC(=O)c1ccc(-n2c(C)c(C)n3c4c(=O)n(CC(C)C)c(=O)n(C)c4nc23)cc1	–	–	–	–
CCN1C(=O)CC(C(=O)Nc2ccc(Cl)cc2)SC1=Nc1ccc(OC)cc1 (stereo not given)	38	–	–	–
N#Cc1ccc(Oc2ccc(N3C(=O)C4C5C=CC(C5)C4C3=O)cc2)cc1C#N (stereo not given)	40	–	–	–
SMILES	TEAD-YAP inh	FBW7 activator	GPR151 ag	MITF inh
C/C(=N\NC(=O)C(F)(F)F)c1ccc(Cl)cc1Cl	–	–	–	–
COc1ccc(S(=O)(=O)NCc2ccncc2)cc1	43.3	–	–	–
CC1=NOC(=O)/C1=C\c1cc(Br)c(O)c(Br)c1	–	–	–	67.8
c1cnc(Nc2nccc(Nc3ccc4c(c3)OCO4)n2)cn1	–	–	–	–
CCC1=NN2C(=N)/C(=C/c3ccccc3OCCOc3ccc(C(C)(C)C)cc3)C(=O)N=C2S1	–	–	–	–
COc1ccc(OC)c(C2C(C#N)=C(N)N(N(C)C)C3=C2C(=O)CC(C)(C)C3)c1 (stereo not given)	–	–	–	–
CCc1ccc(C2C(C#N)=C(N)N(c3ccc(OC)cc3)C3=C2C(=O)CC(C)(C)C3)cc1 (stereo not given)	–	–	–	–
COc1ccc(NC(=O)c2cc(-c3cccc(O)c3)on2)cc1	–	–	–	–
CCN(CC)C(=O)C1CCCN(S(=O)(=O)c2cc([N+](=O)[O-])ccc2N2CCc3ccccc3C2)C1 (stereo not given)	–	–	–	–
CCC(C)NCCOCCOc1ccc(Cl)cc1Br (stereo not given)	–	–	–	–
CC(C)COc1ccc(C(=O)N/C(=C/c2ccccc2)C(N)=O)cc1	–	–	–	–
CCOC(=O)C/C(C)=N/c1ccnn1-c1ccccc1	76	–	–	–

Bioassay records: PubChem BioAssay, The Scripps Research Institute Molecular Screening Center
